Each structure is given as a SMILES string. Inconclusive results are not listed. Active and inactive are the calls of the source. Calls come from the whole dose curve; as a rule, active = well fitted inhibition curve with a large enough effect; inconclusive = small, poorly fitted or top-dose-only effect; inactive = flat fitted curve, though single readings scatter.

Test in all cases: qHTS profiling for inhibitors of Plasmodium falciparum proliferation (AID 504749); note: nearly all actives have a fitted effect of over 60% in size
Holding throughout (details): P. falciparum in erythrocytes, SYBR Green DNA, 72 h; series mostly up to 12.8 µM
(In general: qHTS replaces the single test concentration by a dilution series.)

In one experiment the test system is AS120. The essentials:
(§1)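 Each compound contacts P. falciparum-infected red blood cells for 72 h at 37 C; lysis buffer (Tris, EDTA, saponin, Triton X, SYBR Green I) is added and fluorescence measured next morning; values normalized to controls.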

In a further experiment the test system is CP238. Summed up: as §1
A further experiment concerns DIV30. The essentials:
as §1

A further experiment relates to ECU. The essentials:
as §1

In another experiment the test system is N140. The essentials: as §1
In another experiment the test system is PC26. The essentials: as §1
In another experiment the test system is SC27B. The essentials: as §1
Another experiment deals with TAB109. The essentials: as §1
For a further experiment, the system named is TAB165. Summed up:
as §1

The subject of a further experiment is CP185. The essentials:
as §1

The next experiment deals with CP194. Summed up: as §1
The test system of another experiment is CP256. Summed up: as §1
The subject of another experiment is CP266. Summed up: as §1
For the next experiment, the system named is CP269. The essentials: as §1
A further experiment deals with CP286. Summed up:
as §1

The test system of another experiment is CP291. The essentials:
as §1

A further experiment relates to CP297. Summed up:
as §1

In a further experiment the test system is CP325. Summed up:
as §1

Another experiment has as its system FAB9. Summed up: as §1
The test system of the next experiment is PC15. Summed up: as §1
Potency is the fitted concentration of half-maximal effect.

Consider `Clc1ccc([C@H](Cn2ccnc2)OCc2c(Cl)cccc2Cl)c(Cl)c1`, for which the Potency in the experiment with AS120 was 1260 nM (active); with CP238 it was 3550 nM (active); in the experiment on DIV30, 7210 nM (active); in the experiment on ECU, 1780 nM (active); in the experiment with N140, 3160 nM (active); in the experiment on PC26, 4550 nM (active). Besides, the values for the Potency with SC27B, in the experiment on TAB109 and with TAB165 were 1580 nM (active), 2820 nM (active) and 355 nM (active), respectively.

Regarding `C#C[C@]1(O)CC[C@@H]2[C@H]3CCC4=CCCC[C@@H]4[C@@H]3CC[C@@]21C`, the Potency result in the experiment on AS120, with CP185, in the experiment with CP194, with CP238, with CP256 and in the experiment on CP266 was “inactive” throughout. For the same compound, the Potency entry in the experiment with CP269, in the experiment on CP286, in the experiment on CP291, in the experiment with CP297, with CP325 and in the experiment on DIV30 was “inactive” each time. In addition, the Potency entry in the experiment on ECU, with FAB9, in the experiment on N140, with PC15, in the experiment with PC26 and with SC27B was “inactive” each time. For the same compound, the Potency result in the experiment on TAB109 and in the experiment with TAB165 was “inactive” each time.

Regarding `CCOC(=O)O[C@@H](C)OC(=O)[C@@H]1N2C(=O)[C@@H](NC(=O)[C@@H](N)c3ccccc3)[C@H]2SC1(C)C`, the Potency entry in the experiment with AS120, with CP185, in the experiment on CP194, in the experiment with CP238, in the experiment with CP256 and with CP266 was “inactive” each time. Besides, the Potency result in the experiment on CP269, in the experiment with CP286, in the experiment with CP291, with CP297, in the experiment with CP325 and in the experiment on DIV30 was “inactive” each time. Moreover, the Potency entry with ECU, in the experiment on FAB9, in the experiment on N140, in the experiment on PC15, in the experiment with PC26 and with SC27B was “inactive” each time. Moreover, the Potency entry in the experiment on TAB109 and with TAB165 was “inactive” throughout.

Regarding `CN[C@H]1[C@H](O)[C@@H](O[C@@H]2[C@H](O)[C@@H](O[C@H]3OC(CN)=CC[C@H]3N)[C@@H](N)C[C@H]2N)OC[C@@]1(C)O`, the Potency result with AS120, with CP185, with CP194, in the experiment on CP238, with CP256 and with CP266 was “inactive” each time. In addition, the Potency entry with CP269, with CP286, in the experiment with CP291, in the experiment on CP297, in the experiment with CP325 and in the experiment with DIV30 was “inactive” in each case. In addition, the Potency result with ECU, in the experiment on FAB9, with N140, with PC15, in the experiment with PC26 and in the experiment with SC27B was “inactive” in each case. The Potency entry with TAB109 and with TAB165 was “inactive” each time.

As to `CCN(CCCCOC(=O)c1ccc(OC)c(OC)c1)[C@@H](C)Cc1ccc(OC)cc1`, the Potency result in the experiment with AS120, in the experiment on CP238, in the experiment on CP256, in the experiment with CP266, with CP291 and in the experiment on CP297 was “inactive” throughout. Further, the Potency entry with CP325, with DIV30, in the experiment on ECU, in the experiment on FAB9, in the experiment with N140 and in the experiment with PC15 was “inactive” in each case. Besides, the Potency entry with SC27B and in the experiment with TAB165 was “inactive” throughout.

Consider `CC(C)C1CCC(C(=O)NC(Cc2ccccc2)C(=O)O)CC1` (stereo not drawn), for which the Potency result in the experiment with AS120, in the experiment with CP185, with CP194, in the experiment with CP238, in the experiment on CP256 and with CP269 was “inactive” each time. Besides, the Potency entry in the experiment on CP286, in the experiment on CP291, in the experiment with CP297, in the experiment on CP325, in the experiment with DIV30 and with ECU was “inactive” throughout. For the same compound, the Potency result with FAB9, in the experiment with N140, in the experiment on PC15, in the experiment with PC26, in the experiment with SC27B and in the experiment with TAB109 was “inactive” throughout. Also, the Potency entry in the experiment with TAB165 was “inactive”.

Consider `CC1(C)SC2C(N3C(=O)C(c4ccccc4)NC3(C)C)C(=O)N2C1C(=O)O` (stereo not drawn), for which the Potency result in the experiment on AS120, in the experiment on CP185, in the experiment on CP194, with CP238, in the experiment with CP256 and in the experiment with CP266 was “inactive” each time. In addition, the Potency result in the experiment with CP269, in the experiment with CP286, in the experiment with CP291, in the experiment on CP297, in the experiment with CP325 and in the experiment on DIV30 was “inactive” in each case. The Potency result in the experiment with ECU, with FAB9, in the experiment on N140, in the experiment on PC15, in the experiment on PC26 and in the experiment with SC27B was “inactive” each time. Besides, the Potency result in the experiment on TAB109 and with TAB165 was “inactive” throughout.

`NC(C(=O)O)[C@@H]1CC(Cl)=NO1` (stereo partly drawn): the Potency in the experiment with AS120 is 1780 nM (active); in the experiment with CP185 it was 2820 nM (active); in the experiment on CP194 it was 3380 nM (active); with CP238, 2820 nM (active); with CP256, 2820 nM (active); in the experiment on CP266, 3790 nM (active). Moreover, the Potency was 2690 nM (active) in the experiment with CP269; 794 nM (active) with CP286; 2130 nM (active) in the experiment with CP291; 3380 nM (active) in the experiment with CP297; 2690 nM (active) with CP325; 3380 nM (active) with DIV30. For the same compound, the Potency is 2240 nM (active) in the experiment with ECU; 2820 nM (active) with FAB9; 1260 nM (active) in the experiment with N140; 3160 nM (active) with PC15; 1900 nM (active) in the experiment on PC26; 1410 nM (active) in the experiment with SC27B. Besides, the Potency in the experiment on TAB109 and with TAB165 was 1000 nM (active) throughout.

On to `COC1C=CO[C@@]2(C)Oc3c(C)c(O)c4c(O)c(c5c(nc6cc(C)ccn65)c4c3C2=O)NC(=O)/C(C)=C\C=CC(C)C(O)[C@@H](C)C(O)C(C)[C@@H](OC(C)=O)C1C` (stereo partly drawn), for which the Potency in the experiment on AS120 was 2510 nM (active); in the experiment with CP185 it was 10000 nM (active); with CP194, 12000 nM (active); with CP238, 10000 nM (active); with CP269 it was 10700 nM (active); with CP291, 13500 nM (active). In addition, the Potency in the experiment with CP297 was 4260 nM (active); with DIV30 it was 1350 nM (active); in the experiment with ECU, 12600 nM (active); with N140 it was 3550 nM (active); in the experiment on PC15 it was 12600 nM (active); with PC26, 1200 nM (active). In addition, the Potency in the experiment on SC27B was 12600 nM (active); with TAB109, 11200 nM (active); with TAB165, 2240 nM (active).

In the case of `COC1C=CO[C@@]2(C)Oc3c(C)c(O)c4c(O)c(c(C=NN5CCN(C)CC5)c(O)c4c3C2=O)NC(=O)/C(C)=C\C=CC(C)C(O)[C@@H](C)C(O)C(C)[C@H](OC(C)=O)C1C` (stereo partly drawn), the Potency in the experiment on AS120 was 282 nM (active); with CP185, 3160 nM (active); with CP194, 4780 nM (active); in the experiment with CP238 it was 3550 nM (active); in the experiment with CP256, 3550 nM (active); in the experiment with CP266 it was 6750 nM (active). Besides, the Potency in the experiment with CP269 is 4260 nM (active); in the experiment on CP286, 2510 nM (active); in the experiment with CP291, 4260 nM (active); in the experiment on CP297 it was 953 nM (active); with CP325, 4780 nM (active); in the experiment with DIV30, 536 nM (active). In addition, the Potency with ECU is 282 nM (active); in the experiment on N140 it was 199 nM (active); in the experiment on PC15, 398 nM (active); in the experiment on PC26, 1070 nM (active); in the experiment with SC27B, 282 nM (active); in the experiment on TAB109, 2000 nM (active). Further, in the experiment on TAB165, the Potency was 141 nM (active).

For `CNC1CC(N)[C@H](O)[C@@H](O[C@@H]2OC(CO)C3OC4(OC(C(N)CO)C(O)C(O)C4O)O[C@@H]3[C@H]2O)C1O` (stereo partly drawn), the Potency entry with AS120, with CP185, in the experiment on CP194, in the experiment on CP238, in the experiment on CP256 and with CP266 was “inactive” throughout. The Potency entry in the experiment on CP269, with CP286, with CP291, with CP297, with CP325 and in the experiment on DIV30 was “inactive” each time. The Potency entry in the experiment with ECU, with FAB9, in the experiment on N140, with PC15, in the experiment with PC26 and with SC27B was “inactive” each time. Besides, the Potency result with TAB109 and with TAB165 was “inactive” each time.

For `CCOC(=O)C1=CC(OC(CC)CC)C(NC(C)=O)C(N)C1` (stereo not drawn), the Potency result in the experiment on AS120, in the experiment on CP185, in the experiment with CP194, in the experiment on CP238, in the experiment with CP256 and with CP266 was “inactive” throughout. The Potency entry in the experiment on CP269, in the experiment with CP286, with CP291, with CP325, in the experiment on ECU and with FAB9 was “inactive” in each case. Further, the Potency entry in the experiment with N140, in the experiment with PC15, in the experiment on SC27B, with TAB109 and in the experiment with TAB165 was “inactive” throughout.

Values taken from PubChem BioAssay (NCATS).
